One may read the inhibition as the relative decrease from the control value, in per cent.

The campaign covered roughly 2,400 compounds. About 2,200 (92%) were called active. So high a share suggests a set chosen from earlier hits. This is one part of the list. A number with no mark means an inactive call.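 The calls were made as follows: active = mean inhibition over triplicate runs exceeds the cutoff derived for the earlier primary screen (cut at about 25% in these data); inactive = the rest.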

The target in this assay is Platelet-activating factor acetylhydrolase IB subunit alpha2 (Homo sapiens) (UniProt P68402). As to the kind of experiment: PAFAH1B2 inhibitors, confirmation, biochemical, fluorescence polarization, FP-rhodamine probe, triplicate (AID 493034).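 Also: 0% = enzyme with DMSO and 100% = wells lacking PAFAH1B2 protein; inhibitors lower polarization by leaving the probe unbound.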 The following applies: recombinant PAFAH1B2, FP-rhodamine probe fluorescence polarization; at 3.39 µM; stronger effect = higher value. In general terms: Polarisation of emitted light reports the rotation of a fluorescent probe.
Sequence of Platelet-activating factor acetylhydrolase IB subunit alpha2 (Homo sapiens) (P68402 whole entry, looked up): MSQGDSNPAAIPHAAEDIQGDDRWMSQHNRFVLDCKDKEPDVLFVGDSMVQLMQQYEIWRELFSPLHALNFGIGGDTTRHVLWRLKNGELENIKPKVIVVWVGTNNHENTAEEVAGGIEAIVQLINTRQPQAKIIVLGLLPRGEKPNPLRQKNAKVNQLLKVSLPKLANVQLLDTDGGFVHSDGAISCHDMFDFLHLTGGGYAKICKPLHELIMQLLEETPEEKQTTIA
As for `Cc1ccc(CN=C2NC(=O)C(CC(=O)NCCc3ccccc3)S2)cc1` (stereo not given), the inhibition was 51.6% (active).

As to `N#Cc1c(-c2ccccc2)nc(SCc2ccc(Cl)cc2)[nH]c1=O`, the inhibition was 40% (active).

As to `CC1CCN(S(=O)(=O)c2ccc(NC(=O)Cc3cccs3)cc2)CC1`, the inhibition is 19.6%.

As to `Oc1ccc(C23CC4CC(CC(C4)C2)C3)cc1O`, the inhibition was 33.2% (active).

Regarding `COc1cc(/C=N/NS(=O)(=O)c2ccc(C(C)(C)C)cc2)cc([N+](=O)[O-])c1O`, the inhibition was 14.5%.

Turning to `S=C(NCCc1ccc(Cl)cc1)NC1CC1`, the inhibition is 40.9% (active).

As for `C[C@H](CO)N1C[C@H](C)[C@@H](CN(C)C(=O)Nc2ccccc2)Oc2c(NC(=O)Nc3ccc(C(F)(F)F)cc3)cccc2C1=O`, the inhibition is 23.4%.

Take `Cc1ccc(S(=O)(=O)N2[C@@H](c3ccc(Cl)cc3)C(C(=O)O)=CC[C@H]2c2ccc(Cl)c(Cl)c2)cc1`: the inhibition was 85.8% (active).

For the compound `S=c1[nH]nc(-c2ccc(Cl)cc2)n1Cc1ccccc1`, the inhibition was 32% (active).

As to `O=C(O)COc1ccccc1-c1nc(-c2ccccc2)c(-c2ccccc2)[nH]1`, the inhibition is 24%.

Turning to `CC(C)(C)c1ccc(S(=O)(=O)/N=C2\C=C(NS(=O)(=O)c3ccccc3)C(=O)c3ccccc32)cc1`, the inhibition is 11.4%.

For the compound `CCN(CC)CCN(C(=O)c1ccc(S(=O)(=O)N(CC)c2ccccc2)cc1)c1nc2c(OC)ccc(OC)c2s1`, the inhibition is 16.4%.

With `CCc1ccc(S(=O)(=O)NCCc2csc(-c3ccccc3)n2)s1`, the inhibition is 22.1%.

As to `O=C(COC(=O)C12CC3CC(CC(Br)(C3)C1)C2)Nc1c(F)cccc1F`, the inhibition is 35.8% (active).

Turning to `O=C(O)c1[nH]c2ccccc2c1C(c1c(F)cccc1Cl)c1c(C(=O)O)[nH]c2ccccc12`, the inhibition is 33.3% (active).

As for `O=C(CC1CC2CCC1C2)Nc1nc(-c2ccccn2)cs1` (stereo not given), the inhibition is 45.4% (active).

Consider `O=C1N[C@@H](Cc2ccccc2)COC(=O)[C@@H](Cc2ccc(F)cc2)C/C=C\C[C@@H]1CC(=O)N(CCO)Cc1ccccc1`, for which the inhibition is 37.2% (active).

On to `CC(=O)N1CCOc2ccc(S(=O)(=O)NCCc3ccc(C)cc3)cc21`, for which the inhibition is 23.7%.

For `O=C(NNC(=O)C12CC3CC(CC(C3)C1)C2)c1cccc([N+](=O)[O-])c1`, the inhibition was 18.9%.

As to `COC(=O)CSc1nnc(SCc2ccc(Cl)cc2)s1`, the inhibition was 20.6%.

As for `CCOC(=O)c1sc(N(Cc2ccccc2)C(=O)COC(=O)c2ccccc2O)nc1C`, the inhibition is 1.5%.

Turning to `O=C(O)c1[nH]c2ccccc2c1C(c1cc(Cl)cc([N+](=O)[O-])c1O)c1c(C(=O)O)[nH]c2ccccc12`, the inhibition was 43.8% (active).

Regarding `O=C(NCc1ccccc1)C12CC3CC(CC(Br)(C3)C1)C2`, the inhibition was 27.1% (active).

Take `CC(=O)N1CCOc2ccc(S(=O)(=O)NCc3ccc(C)cc3)cc21`: the inhibition was 23.4%.

In the case of `CC(CC(=O)NCCc1ccc(Cl)cc1)S(=O)(=O)c1ccc2c(c1)NC(=O)CO2` (stereo not given), the inhibition was 22.4%.

Consider `O=C(CCN1C(=O)/C(=C/c2ccccc2)SC1=S)N[C@@H](CO)Cc1ccccc1`, for which the inhibition was 66.8% (active).

`CC(=O)Nc1ccc(NC(=O)C(C)OC(=O)C2(c3ccc(F)cc3)CCCC2)cc1` (stereo not given): the inhibition was 23.3%.

Consider `CC(NCc1ccc(OCc2ccc(Cl)cc2)cc1)C(O)c1ccccc1` (stereo not given), for which the inhibition is 68.7% (active).

For the compound `Cc1ccc([C@@H]2CC=C(C(=O)O)[C@H](c3ccc(C(C)(C)C)cc3)N2S(=O)(=O)c2ccc(C)cc2)cc1`, the inhibition is 95.5% (active).

As for `Cc1ccc(S(=O)(=O)Nc2ccccc2-c2ccccc2NS(=O)(=O)c2ccc(C)cc2)cc1`, the inhibition is 43.8% (active).

Turning to `CCCCOc1ccc(CNC(=O)NS(=O)(=O)c2ccc(OCC(C)C)cc2)cc1`, the inhibition was 57.7% (active).

Take `Cn1c(=O)oc2cc(S(=O)(=O)NCCC(=O)NCCc3ccc(Cl)cc3)ccc21`: the inhibition was 19.6%.

On to `Cc1ccc(S(=O)(=O)N/N=C/c2cccn2-c2ccc(Cl)cc2)cc1`, for which the inhibition was 45% (active).

In the case of `CC1CCCC(NC(=O)c2cccc(S(=O)(=O)NCc3ccccc3)c2)C1C` (stereo not given), the inhibition was 18.3%.

For `O=C(O)CNC(=O)C12CC3CC(CC(Cl)(C3)C1)C2`, the inhibition is 22.2%.

For the compound `CN1CCN(S(=O)(=O)c2ccc(Sc3nnnn3-c3ccccc3)c([N+](=O)[O-])c2)CC1`, the inhibition is 41.1% (active).

As to `Cc1ccc2c(c1)C=CC(C)N2C(=O)c1ccccc1` (stereo not given), the inhibition is 21.4%.

Consider `O=C1NC(c2cccs2)C(C(=O)c2ccccc2)C(O)(C(F)(F)F)N1` (stereo not given), for which the inhibition was 11.5%.

Consider `CNC(=S)N(Cc1ccc(OC)cc1)C1CC(=O)N(c2ccc(Cl)cc2)C1=O` (stereo not given), for which the inhibition is 23.9%.

For `CSCCC(NS(=O)(=O)c1ccc(Cl)cc1)C(=O)OCc1cccc(Cl)c1` (stereo not given), the inhibition is 23.1%.

As to `Cc1ccc(S(=O)(=O)Nc2ccc(S(=O)(=O)NCC3CCCO3)cc2)cc1` (stereo not given), the inhibition was 23.3%.

For the compound `CC(Sc1ccc(S(=O)(=O)N2CCN(C)CC2)cn1)C(=O)NC1(C#N)CCCCC1` (stereo not given), the inhibition is 22.4%.

`NC(=NCCc1ccc(Cl)cc1)NS(=O)(=O)c1ccc(F)cc1`: the inhibition was 50.7% (active).

In the case of `O=C(O)c1ccn2c(C(=O)c3ccc(Cl)cc3)c(-c3ccccc3)cc2c1`, the inhibition is 62.6% (active).

Turning to `CC1CCN(S(=O)(=O)c2cccc(C(=O)N(C)C3CCS(=O)(=O)C3)c2)CC1` (stereo not given), the inhibition is 23.7%.

Turning to `COc1cc(/C=C2\SC(=S)N(CC(=O)O)C2=O)ccc1OS(=O)(=O)c1ccc(C)cc1`, the inhibition is 38.1% (active).

Regarding `O=C(CCl)N(c1ccccc1)C1CCCCC1`, the inhibition is 29.2% (active).

Turning to `CCCCNC(=O)c1cccc(S(=O)(=O)N2CC3(C)CC2CC(C)(C)C3)c1` (stereo not given), the inhibition was 19.5%.

Take `COc1cccc(/C=N/Nc2ccc(S(=O)(=O)Nc3ccccc3C(=O)O)cc2[N+](=O)[O-])c1O`: the inhibition was 20.4%.

As to `CC(C)C1Nc2ccc(S(N)(=O)=O)cc2C2C=CCC21` (stereo not given), the inhibition is 23%.

Turning to `CC(=O)C[C@@H](O)CC(=O)[C@H]1OC(=O)CCCCCCCCc2ccccc21`, the inhibition is 43.6% (active).

Regarding `COc1ccccc1N1CCN(S(=O)(=O)c2ccc(Cl)cc2)CC1`, the inhibition was 24.1%.

On to `O=C(CCN1C(=O)/C(=C/c2ccccc2Cl)SC1=S)NC1=NCCS1`, for which the inhibition is 6.52%.

Regarding `CCOC(=O)CSc1nnc(NC(=O)CN2CCN(C=O)CC2)s1`, the inhibition was 3.79%.

As to `O=C(CSc1n[nH]c(-c2ccc(S(=O)(=O)N3CCCCC3)cc2)n1)Nc1nccs1`, the inhibition was 44.6% (active).

Turning to `CN(C(=O)COC(=O)c1ccc(Cl)c(S(=O)(=O)NCc2ccccc2)c1)C1CCS(=O)(=O)C1` (stereo not given), the inhibition was 19.1%.

Take `CC(C)(C)C1CCC2(CC1)C(C#N)=C(SCC(=O)Nc1ccccc1)NC(=O)C2C#N` (stereo not given): the inhibition was 55% (active).

With `CCCCN(CC)C(=O)Cc1c(C(=O)O)[nH]c2ccc(Cl)cc12`, the inhibition was 41.1% (active).

For `CCN(CC(=O)Nc1ccc(NC(C)=O)cc1)Cc1c(O)ccc2cc(Br)ccc12`, the inhibition was 59.1% (active).

Regarding `Cc1ccc(S(=O)(=O)N2[C@@H](c3ccc(C(C)(C)C)cc3)C(C(=O)O)=CC[C@H]2c2cccc(Cl)c2)cc1`, the inhibition is 70.5% (active).

`O=C(O)C1=CC[C@@H](c2ccc(Cl)cc2)N(S(=O)(=O)c2ccc(Cl)cc2)[C@H]1c1ccc(Br)cc1`: the inhibition is 86.3% (active).

With `CC1(C)Cc2ccccc2C2=C(C(=O)N3CCCCCC3)C(=O)C(=O)N21`, the inhibition was 64.2% (active).

`O=C(O)c1[nH]c2ccccc2c1C(c1cc(Br)ccc1O)c1c(C(=O)O)[nH]c2ccccc12`: the inhibition is 89.5% (active).

Consider `C=C(C)C(COc1c2occc2cc2ccc(=O)oc12)OC(C)(C)C(O)COc1c2occc2cc2ccc(=O)oc12` (stereo not given), for which the inhibition is 67.4% (active).

For `O=c1[nH]c(CN2CCN(c3ccc([N+](=O)[O-])cc3)CC2)nc2ccsc12`, the inhibition is 31.1% (active).

Consider `C[C@@H]1CN([C@H](C)CO)C(=O)c2cccc(NC(=O)NC3CCCCC3)c2O[C@@H]1CN(C)C(=O)Nc1ccc(C(F)(F)F)cc1`, for which the inhibition was 55.7% (active).

Turning to `O=C(O/N=C1/CCCc2occc21)c1ccc(Cl)cc1Cl`, the inhibition was 19.3%.

For the compound `Cc1ccc(S(=O)(=O)CCC(=O)NCCN2C(=O)S/C(=C/c3ccc(F)cc3)C2=O)cc1`, the inhibition is 21.1%.

Regarding `O=C1C(=O)N2C(=C1C(=O)N1CCCCCC1)c1ccccc1CC21CCCC1`, the inhibition is 32.8% (active).

Take `NC(=NCCc1ccc(Cl)cc1)NS(=O)(=O)c1ccccc1`: the inhibition was 49.9% (active).

On to `O=C(/C=C/c1ccc(F)cc1)NC(=S)NNC(=O)[C@H]1C[C@@H]1c1ccccc1`, for which the inhibition is 47.2% (active).

In the case of `O=[N+]([O-])c1cc(-c2cnc3ccccc3n2)ccc1Oc1ccc(Br)cc1`, the inhibition was 51.6% (active).

Consider `O=C(COC(=O)C12CC3CC(CC(Br)(C3)C1)C2)NNC(=O)c1ccccc1`, for which the inhibition is 46.3% (active).

As for `O=C(Nc1ccccc1Cl)Oc1ccc(-c2ccccc2)cc1`, the inhibition is 53.8% (active).

Regarding `CCN(C(=O)CSc1nnc(-c2ccc3c(c2)OCO3)o1)C1CCS(=O)(=O)C1` (stereo not given), the inhibition was 1.27%.

For `O=C(O)CCn1cc(/C=C/C(=O)c2ccc(Cl)cc2)c(-c2cccc(Br)c2)n1`, the inhibition is 47.4% (active).

Take `Cc1occc1C(=O)O/N=C(\N)c1ccc(Cl)cc1`: the inhibition is 27.4% (active).

For the compound `Cc1ccccc1C(=O)N1CCN(c2ccc(NC(=O)CSc3ccc(Cl)cc3)cc2)CC1`, the inhibition is 23.5%.

For `C=CCO/N=C(\C)c1c(O)c(C)c(-c2ccccc2)n(-c2ccccc2)c1=O`, the inhibition is 25.2% (active).

`O=C(NNC(=O)C12CC3CC(CC(Cl)(C3)C1)C2)c1csc(N2CCOCC2)n1`: the inhibition was 23%.

Turning to `CC(Oc1ccc2c(-c3ccccc3)cc(=O)oc2c1)C(=O)NC(Cc1c[nH]c2ccccc12)C(=O)O` (stereo not given), the inhibition was 59% (active).

In the case of `COc1ccc(NC(=O)O/N=C/c2ccc(Br)cc2)cc1`, the inhibition was 7.26%.

`O=C(CN1CCN(S(=O)(=O)c2ccc(Br)s2)CC1)NC1CCCCC1`: the inhibition is 22.8%.

As to `O=C(COC(=O)CCSc1ccccc1)Nc1cc(F)ccc1F`, the inhibition was 10.5%.

On to `Cc1ccc(N2C(=O)CC(Sc3nc4ccccc4o3)C2=O)cc1Cl` (stereo not given), for which the inhibition was 20.1%.

`O=[N+]([O-])c1ccc(O)c(/C=N/Nc2nc3ccccc3[nH]2)c1`: the inhibition was 28.4% (active).

As for `CCN(C(=O)COC(=O)c1cc(NS(=O)(=O)c2ccc(Cl)c([N+](=O)[O-])c2)ccc1O)C1CCCCC1`, the inhibition was 36.1% (active).

For the compound `O=C(Nc1sc(-c2ccccc2)cc1C(=O)O)c1ccccc1`, the inhibition was 28.8% (active).

Take `O=[N+]([O-])c1ccc(S(=O)(=O)NNC(=S)NCCc2ccccc2)cc1`: the inhibition is 38.5% (active).

In the case of `Nc1nc(-c2cccc(F)c2)cs1`, the inhibition is 36.3% (active).

Regarding `S=c1[nH]nc(CSCCOc2ccc(Cl)cc2Cl)o1`, the inhibition is 23.3%.

With `O=C(CSc1ncn[nH]1)NCCc1ccc(Cl)cc1`, the inhibition was 18.2%.

For the compound `Oc1cc2c(cc1O)CN(C(=S)NCCc1ccc(Cl)cc1)CCC2`, the inhibition was 55.2% (active).

For the compound `Cn1nc(C(=O)NCCc2ccc(Cl)cc2)c2c1-c1ccccc1S(=O)(=O)C2`, the inhibition was 23.3%.

With `O=C(O)c1cc(NS(=O)(=O)c2ccc3ccccc3c2)ccc1O`, the inhibition is 35.9% (active).

The values are drawn from PubChem BioAssay AID493034 (The Scripps Research Institute Molecular Screening Center, 2011).
